# According to ChEMBL document CHEMBL3988442, “University of Dundee, Small-Polar-MMV Screening Library” (2021):
# Among all 48,000 compounds or so, about 13,000 (27%) showed an effect of 50% or more. This is one part of the list.
# Test system: Wolbachia pipientis
# Test: Anti-Wolbachia Cell-Based Screen
# Type: functional
# Set-up: scale not given: in the data most compounds retested in dose-response had high values
# Settings: 5 µM
row,Structure (SMILES),Percent Effect [%]
1,Cc1csc2ncc(-c3ccnc(N4CCCC[C@@H]4CO)n3)c(=O)n12,6.094
2,Cn1cc(C(=O)N2CC[C@@]3(O)CCN(C4CCCCC4)C[C@H]3C2)cn1,-10.98
3,Cc1noc(NCc2ccc(F)cc2F)n1,23.53
4,O=C(O)c1cccnc1CN1CCCC1CCc1ccccc1 (stereo not drawn),101.7
5,Cc1ncc(CNC(=O)CCc2ccccc2F)c(C2CCCN2C)n1 (stereo not drawn),94.99
6,Cc1cccc(-c2nnn3c2COC(CNC(=O)N2CCCC2)C3)c1 (stereo not drawn),9.642
7,O=C(Nc1ccccc1)[C@H]1O[C@H](CCN2CCNCC2)CC[C@@H]1O,1.571
8,Cc1cc(C)n(C2CN(Cc3noc(-c4ccccc4)n3)C2)n1,-5.64
9,COc1nonc1NCn1nc(C)cc1C,152
10,CS(=O)(=O)N1C[C@H]2CCCN(Cc3ccsc3)[C@H]2C1.O=C(O)C(F)(F)F,-0.02998
11,CCC(C)N(Cc1sccc1C)C(=O)c1ccc(S(C)(=O)=O)cc1 (stereo not drawn),114.6
12,COC(=O)COc1c(F)cc(Br)cc1C(C)=O,110.5
13,O=C(Cc1ccccc1C(F)(F)F)N1CCC2(CC1)[C@H](O)C[C@@H]2O,113.5
14,COc1ccccc1N1CCC(CNC(=O)CN2CSCC2=O)C1 (stereo not drawn),-5.034
15,COc1ncccc1C(=O)N1CC(c2nc(-c3ccco3)no2)C1,8.085
16,c1coc(-c2nnc([C@H]3CCN(Cc4ccc5c(c4)OCO5)C3)o2)c1,-14.45
17,CC(=O)c1cc2ncc(C(=O)NC3CCCCC3)cc2[nH]1,114.6
18,CC(C)CCc1cc(C(=O)O)nc2[nH]c(=O)[nH]c(=O)c12,107.7
19,O=C(c1ncccn1)N1C[C@@H]2COC[C@]2(c2nnc(C3CC3)o2)C1,-0.5118
20,CS(=O)(=O)N1CCc2ccc(=O)n(CC3CCOCC3)c2CC1,-13.75
21,Cc1ncsc1CCN1CCC(N(C)Cc2noc(C(C)C)n2)C1 (stereo not drawn),6.438
22,O=C(CCN1CCOC(Cn2cccn2)C1)NC1CCCC1 (stereo not drawn),3.251
23,Cc1noc(C)c1CN1CCC[C@]2(C[C@@H](Oc3ccccn3)CO2)C1.O=C(O)C(F)(F)F.O=C(O)C(F)(F)F,-19.05
24,Cc1ccc(CCNC(=O)NC2CCN(CC(F)(F)F)C2=O)cn1 (stereo not drawn),-2.04
25,COCC1CN(C(=O)c2cccn2C)Cc2c1cnn2CC1CC1.O=C(O)C(F)(F)F (stereo not drawn),4.422
26,CCN(CC)c1ccc(NC(=O)NCC2CCOC2)cn1 (stereo not drawn),10.55
27,O=C(Nc1ccc(Cl)cn1)C1CCN(CCc2ccccn2)CC1,5.331
28,O=C(c1ccc2cc[nH]c2c1)N1CCCN(Cc2cscn2)CC1,102.9
